Values joined by “and” are separate entries in the source; they are usually repeats but may differ in a detail not shown here. Equal values may be shown once. Some structures have more than one record in an assay (separate samples or runs), and their calls can disagree. Active and inactive are the calls of the source. The calls were made as follows: active = hit-call score of the fitted dose curve at least 0.9, where 1 is the maximum; inactive = score below 0.9.
Key:
[1] = ATG_CRE_CIS: Attagene CIS-FACTORIAL HepG2 Assay for human cAMP Responsive Element (CRE) binding protein 3 (AID 2282926); settings: HepG2 CRE cis-reporter, Attagene multiplexed mRNA; actives raise or lower the signal
How it was run: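 Liver-derived HepG2, transfected with a CRE-containing reporter panel, exposed 24 h; transcript levels sized and quantified by capillary electrophoresis of labelled amplicons; signal changes either way referenced to vehicle.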

[2] = molecular target: CCAAT/enhancer-binding protein beta (Homo sapiens) (UniProt P17676); assay: ATG_C_EBP_CIS: Attagene CIS-FACTORIAL HepG2 Assay for human CCAAT/Enhancer Binding Protein (C/EBP) beta (AID 2282927); settings: HepG2 Attagene cis-factorial transcription factor reporter; actives raise or lower the signal
How it was run: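 HepG2, transient MRTU transfection, 24 h treatment. RT-PCR plus CE fluorescence; DMSO negative control, bidirectional fit.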

[3] = ATG_CMV_CIS: Attagene CIS-FACTORIAL HepG2 Assay for human CMV (Internal Marker) (AID 2282928); settings: HepG2 CMV promoter reporter, transcription factor profiling; actives raise or lower the signal;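 also: endpoint acts as a background internal control marker rather than a target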
How it was run: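 Reporter transcripts from transfected HepG2 cells are isolated after 24 h of chemical dosing, reverse-transcribed and amplified. Fragments labeled with 6-FAM are cut with HpaI and quantified by capillary electrophoresis; DMSO defines baseline.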

[4] = ATG_DR4_LXR_CIS: Attagene CIS-FACTORIAL HepG2 Assay for human Liver X Receptor (LXR), DR4 submotif (AID 2282929); settings: HepG2 Attagene DR4 cis-reporter, mRNA transcription; actives raise or lower the signal
How it was run: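 The endpoint is DR4-element-driven reporter transcripts after 24 h chemical exposure of transfected HepG2 cells. These were measured via RT-PCR and capillary electrophoresis, and gain or loss of signal was fitted relative to DMSO controls.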

[5] = molecular target: Aryl hydrocarbon receptor (Homo sapiens) (UniProt P35869); assay: ATG_Ahr_CIS: Attagene CIS-FACTORIAL HepG2 Assay for human Aryl Hydrocarbon Receptor (Ahr) (AID 2282930); settings: HepG2 AhR cis-factorial reporter transcription; actives raise or lower the signal
How it was run: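 Endogenous factor activity is tracked through cis-promoter reporter units transfected into HepG2 cells. Transcript levels at 24 h are read by fluorescent RT-PCR and capillary electrophoresis, with activity in either direction scored relative to DMSO.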

[6] = ATG_AP_1_CIS: Attagene CIS-FACTORIAL HepG2 Assay for human Activator Protein 1 (AP-1) (AID 2282931); settings: HepG2 Attagene cis-factorial AP-1 reporter mRNA; actives raise or lower the signal
How it was run: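 Readout is reporter transcript level from endogenous transcription factor activity, quantified by RT-PCR with fluorescent primer extension and capillary electrophoresis. Transiently transfected HepG2 cells, 24 h exposure. Curves fitted both directions versus DMSO.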

[7] = ATG_AP_2_CIS: Attagene CIS-FACTORIAL HepG2 Assay for human Activator Protein 2 (AP-2) (AID 2282932); settings: HepG2 AP-2 cis-reporter, Attagene transcription factor profiling; actives raise or lower the signal
How it was run: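 Read-out: fluorescent reporter mRNA via RT-PCR and capillary electrophoresis, 24 h post-dose in transiently transfected HepG2. Endogenous factors drive cis-promoter reporters; gain or loss of signal fitted bidirectionally against DMSO.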

[8] = ATG_BRE_CIS: Attagene CIS-FACTORIAL HepG2 Assay for human Bone Morphogenetic Protein (BMP) Response Element (BRE) (AID 2282933); settings: HepG2 BMP response element reporter, Attagene transcription factor profiling; actives raise or lower the signal
How it was run: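 Read-out: reporter mRNA induction quantified by RT-PCR and capillary electrophoresis after 24 h chemical exposure of transfected HepG2 cells. Endogenous factor activity on the BMP response element; gain or loss fitted against DMSO baseline.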

[9] = APR_HepG2_NuclearSize_72hr: Apredica 72-hour HepG2 Assay for Nuclear Size (AID 2282925); settings: high-content imaging, actives raise or lower the signal
How it was run: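 Read-out: nuclear diameter from Hoechst 33342 images (ArrayScan, 20x, six fields/well), via cell-cycle image analysis. HepG2 were dosed 0.39–200 uM for 72 hr in 0.5% DMSO. Bidirectional fit relative to DMSO.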

[10] = molecular target: Retinoic acid receptor alpha (Homo sapiens) (UniProt P10276); assay: ATG_DR5_RAR_CIS: Attagene CIS-FACTORIAL HepG2 Assay for human Retinoic Acid Receptor Alpha (RARE), DR5 submotif (AID 2282934); settings: HepG2 Attagene cis-factorial RARE DR5 reporter, mRNA; actives raise or lower the signal;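 as to AC50: reporter responds to endogenous RAR alpha beta and gamma in HepG2 not RARA alone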
How it was run: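 After 24 h of chemical exposure, transiently transfected HepG2 cells were lysed for total RNA; the DR5-regulated reporter transcript was quantified via RT-PCR and capillary electrophoresis, with activity fitted bidirectionally against DMSO.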

Measured: AC50

Aryl hydrocarbon receptor (Homo sapiens), sequence (P35869 whole entry, looked up): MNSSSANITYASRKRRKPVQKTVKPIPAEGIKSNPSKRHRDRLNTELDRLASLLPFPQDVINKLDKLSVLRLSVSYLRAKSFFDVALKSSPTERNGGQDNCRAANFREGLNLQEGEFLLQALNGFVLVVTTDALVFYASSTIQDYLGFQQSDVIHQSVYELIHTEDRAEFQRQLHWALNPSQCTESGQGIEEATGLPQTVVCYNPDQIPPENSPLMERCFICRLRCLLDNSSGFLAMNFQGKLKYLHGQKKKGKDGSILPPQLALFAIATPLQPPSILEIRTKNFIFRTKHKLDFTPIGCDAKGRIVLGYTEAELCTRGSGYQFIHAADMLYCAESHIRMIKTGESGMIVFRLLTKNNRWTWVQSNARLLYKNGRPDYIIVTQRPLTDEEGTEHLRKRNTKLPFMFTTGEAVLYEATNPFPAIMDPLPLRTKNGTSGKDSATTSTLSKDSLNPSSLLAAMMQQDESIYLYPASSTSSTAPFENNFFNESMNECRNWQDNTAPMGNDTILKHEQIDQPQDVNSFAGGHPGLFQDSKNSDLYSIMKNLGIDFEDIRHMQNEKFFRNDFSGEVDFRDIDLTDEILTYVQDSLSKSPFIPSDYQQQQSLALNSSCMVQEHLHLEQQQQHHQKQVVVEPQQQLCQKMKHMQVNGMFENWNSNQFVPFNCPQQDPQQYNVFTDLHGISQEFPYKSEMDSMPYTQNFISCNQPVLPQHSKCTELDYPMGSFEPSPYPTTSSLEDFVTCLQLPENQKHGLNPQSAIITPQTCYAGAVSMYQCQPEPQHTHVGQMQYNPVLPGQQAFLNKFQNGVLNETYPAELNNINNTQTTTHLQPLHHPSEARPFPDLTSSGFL
Retinoic acid receptor alpha (Homo sapiens), sequence (P10276 whole entry, looked up): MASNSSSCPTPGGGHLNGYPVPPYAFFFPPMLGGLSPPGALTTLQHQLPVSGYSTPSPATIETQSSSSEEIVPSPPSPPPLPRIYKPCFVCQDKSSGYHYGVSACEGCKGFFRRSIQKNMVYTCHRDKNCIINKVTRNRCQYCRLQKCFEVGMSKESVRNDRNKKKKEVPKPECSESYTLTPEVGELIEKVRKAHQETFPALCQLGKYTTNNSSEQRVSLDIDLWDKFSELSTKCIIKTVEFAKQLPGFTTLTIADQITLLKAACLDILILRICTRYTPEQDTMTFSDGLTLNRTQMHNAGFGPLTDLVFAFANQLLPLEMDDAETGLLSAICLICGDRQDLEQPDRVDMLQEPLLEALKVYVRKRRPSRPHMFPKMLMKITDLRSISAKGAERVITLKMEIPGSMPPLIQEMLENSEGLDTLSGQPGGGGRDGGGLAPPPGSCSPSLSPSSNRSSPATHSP
CCAAT/enhancer-binding protein beta (Homo sapiens), sequence (P17676 whole entry, looked up): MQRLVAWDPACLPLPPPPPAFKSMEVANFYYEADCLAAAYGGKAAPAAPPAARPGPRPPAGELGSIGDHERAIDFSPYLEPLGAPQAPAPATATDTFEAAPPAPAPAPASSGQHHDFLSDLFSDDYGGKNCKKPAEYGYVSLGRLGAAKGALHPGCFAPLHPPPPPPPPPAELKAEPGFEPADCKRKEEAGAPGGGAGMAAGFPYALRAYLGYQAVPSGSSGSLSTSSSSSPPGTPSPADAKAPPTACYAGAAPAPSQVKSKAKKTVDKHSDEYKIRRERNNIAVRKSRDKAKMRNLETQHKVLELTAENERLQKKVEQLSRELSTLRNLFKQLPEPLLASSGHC

Cc1cccc(O)c1
not listed: [9] | [10]
inactive: all other assays above

CCCO[Si](OCCC)(OCCC)OCCC
not listed: [8] | [9] | [10]
inactive: all other assays above

C#C[C@]1(O)CC[C@H]2[C@@H]3CCc4cc(O)ccc4[C@H]3CC[C@@]21C
active: [1] 66.9 µM and 26.4 µM and 37 µM | [3] 26.4 µM and 26 µM and 26.2 µM | [4] 100 µM and 34 µM | [5] 19.8 µM and 9.23 µM | [6] 47.3 µM | [7] 167 µM and 46.7 µM | [10] 61 µM and 81.7 µM and 24.8 µM
inactive: [9] | [1] | [3] | [4] | [5] | [6] | [7] | [10]

CC1(C)CC(=O)CC(C)(C)N1
not listed: [8] | [9] | [10]
inactive: all other assays above

C=C1CC/C=C(\C)CC[C@@H]2[C@@H]1CC2(C)C
active: [1] 124 µM | [3] 42.4 µM | [4] 61.3 µM
not listed: [9] | [10]
inactive: all other assays above

CCCCOC(=O)C(C)OC(=O)CCC (configuration not stated)
not listed: [9]
inactive: all other assays above

O=C(O)c1cc2ccccc2cc1O
active: [5] 4.5 µM
not listed: [9]
inactive: all other assays above

CC(C)CCCC(C)(C)O
not listed: [9] | [10]
inactive: all other assays above

CCCCC1CCCCC(=O)O1 (configuration not stated)
not listed: [9]
inactive: all other assays above

O=Cc1ccccc1O
active: [5] 48.5 µM
not listed: [9]
inactive: all other assays above

CCCCCCCCCCCCOC(C)=O
not listed: [9]
inactive: all other assays above

[Cu+]
active: [5] 15 µM
not listed: [9]
inactive: all other assays above

[Cl][Dy]([Cl])[Cl]
not listed: [9] | [10]
inactive: all other assays above

NC(N)=S
not listed: [9] | [10]
inactive: all other assays above

C=C(C)CCCC(C)CCO (configuration not stated)
not listed: [8] | [9]
inactive: all other assays above

Cc1ccncc1
not listed: [9]
inactive: all other assays above

CCOc1ccc(NC(C)=O)cc1
not listed: [9] | [10]
inactive: all other assays above

Brc1cc(Br)cc(Br)c1
not listed: [9] | [10]
inactive: all other assays above

CC(C)(CO)CO
not listed: [9] | [10]
inactive: all other assays above

COC(=O)c1ccc(C(=O)OC)cc1
not listed: [9]
inactive: all other assays above

O=C(O)c1cccc(Cl)n1
not listed: [9]
inactive: all other assays above

Nc1cc([N+](=O)[O-])ccc1C(=O)O
active: [5] 20.3 µM
not listed: [9]
inactive: all other assays above

OC[C@@H](O)[C@H](O)[C@@H](O)[C@@H](O)CO
not listed: [8] | [9]
inactive: all other assays above

C=C(C)C(=O)OCCC[Si](OC)(OC)OC
not listed: [9]
inactive: all other assays above

COc1ccc(C(C)=O)cc1
not listed: [8] | [9]
inactive: all other assays above

CC1=CCC(C(C)C)=CC1
not listed: [9] | [10]
inactive: all other assays above

CCCCCCCCOC(C)=O
not listed: [9]
inactive: all other assays above

CC(=O)OC(C)(C)C1CC=C(C)CC1 (configuration not stated)
active: [5] 8.48 µM
not listed: [9]
inactive: all other assays above

Reference: PubChem BioAssay (EPA / NIEHS)
